# Hits are enriched below; roughly 3.5% of the tested compounds scored in any of these assays.
# rCAG binder = binds r(CAG) RNA repeats | r(CAG) RNA repeat, TO-PRO-1 dye displacement fluorescence | inhibition, % at 3 µM | 370,000 compounds, 1.3% hits;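 active = inhibition above the plate cutoff, the mean of all test compounds on that plate plus 3 SD, cut at about 35% in these data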;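 note: 0% = DMSO alone and 100% = 100 µM mitoxantrone as full dye displacement; higher means more dye released from RNA so lower well fluorescence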
# MBD2 inh = inhibitors of human MBD2 binding to methylated oligonucleotide | TR-FRET | inhibition, % at 4.4 µM | 370,000 compounds, 0.31% hits; in the data active = inhibition above about 13%
# UHRF1 binding = human UHRF1 methylated DNA binding inhibitors. inhibition, % at 4.4 µM. AID 687016. UHRF1 binding to methylated oligo, TR-FRET. 370,000 compounds, 0.75% hits; in the data active = inhibition above about 21%;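 note: UHRF1 SRA domain binding a hemimethylated CpG hairpin DNA probe; 0% = median of test compound wells and 100% = reference inhibitor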
# Target sequence (Q96T88 whole entry, looked up, the tested form may be a part): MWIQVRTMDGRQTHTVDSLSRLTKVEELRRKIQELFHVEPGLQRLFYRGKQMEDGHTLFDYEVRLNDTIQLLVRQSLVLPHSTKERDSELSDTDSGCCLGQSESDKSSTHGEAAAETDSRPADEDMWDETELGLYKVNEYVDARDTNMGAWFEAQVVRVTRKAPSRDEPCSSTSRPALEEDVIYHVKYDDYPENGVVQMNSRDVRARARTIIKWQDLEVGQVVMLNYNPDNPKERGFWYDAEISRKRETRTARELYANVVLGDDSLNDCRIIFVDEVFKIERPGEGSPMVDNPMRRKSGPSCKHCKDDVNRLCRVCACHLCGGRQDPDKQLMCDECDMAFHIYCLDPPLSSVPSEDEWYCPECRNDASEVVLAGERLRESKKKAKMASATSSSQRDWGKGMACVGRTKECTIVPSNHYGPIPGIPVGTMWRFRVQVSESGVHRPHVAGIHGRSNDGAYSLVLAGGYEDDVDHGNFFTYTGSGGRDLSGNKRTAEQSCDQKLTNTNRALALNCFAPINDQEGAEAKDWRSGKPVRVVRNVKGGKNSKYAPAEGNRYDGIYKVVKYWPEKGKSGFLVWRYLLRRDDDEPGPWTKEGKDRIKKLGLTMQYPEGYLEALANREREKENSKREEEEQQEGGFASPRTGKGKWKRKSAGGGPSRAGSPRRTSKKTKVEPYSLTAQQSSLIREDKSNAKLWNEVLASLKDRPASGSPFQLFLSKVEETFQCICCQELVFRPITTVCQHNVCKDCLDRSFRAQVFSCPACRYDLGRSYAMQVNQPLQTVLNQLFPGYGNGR
# LEDGF integ inh = blocks HIV-1 LEDGF/p75-dependent DNA integration. TR-FRET IN-LEDGF/p75 DNA integration, Eu/Cy5. inhibition, % at 3.7 µM. 370,000 compounds, 0.64% hits;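 active = inhibition above the screen-wide mean plus 3 SD, cut at about 13% in these data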;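 note: signal is the Cy5 over europium emission ratio at 671 and 618 nm; 0% = plate median of compound wells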
# DNMT1 block = blocks human DNA methyltransferase DNMT1; DNMT1 molecular beacon, Hinp1I cleavage, fluorescence; P26358; 360,000 compounds, 0.83% hits; inhibition (reported as % activation of signal), % at 10 µM; in the data active = inhibition above about 50%
# PG9 Ab binder = binds the HIV-1 gp120 antibody PG9 | TR-FRET gp120-PG9 antibody binding | AID 624416 | inhibition, % at 6.7 µM | 360,000 compounds, 0.43% hits; in the data active = inhibition above about 8.5%
# The depositor's hits bear a star; nt = not tested or not shown.
SMILES,rCAG binder,MBD2 inh,UHRF1 binding,LEDGF integ inh,DNMT1 block,PG9 Ab binder
CC1CCc2c(sc3ncn(CC(=O)N=Nc4c(O)[nH]c5ccccc45)c(=O)c23)C1 (stereo not given),3,-4,-4,1,54*,-2
CCOC(=O)c1c(/N=C/N(C)C)sc2c1CCC2,-1,4,95*,-1,-4,-2
COc1ccc(C2CC(=O)N3CN(Cc4ccco4)CSC3=C2C#N)cc1 (stereo not given),28,0,-10,1,-20,2
O=C(NNC(=O)c1cc(-c2cccnc2)nc2ccccc12)Nc1ccc(Cl)cc1,23,-2,-2,-4,-16,1
Cc1ccc(Oc2ccc3c(c2)C(=O)N(c2ccc(S(=O)(=O)Nc4nccs4)cc2)C3=O)cc1,61*,4,1,0,2,5
CCS(=O)(=O)c1ccc2oc(SCC(=O)NCCc3ccc(OC)cc3)nc2c1,6,0,29*,-5,7,-1
CCCCn1c(N)c(N(CC(C)C)C(=O)CCN2C(=O)C3CC=CCC3C2=O)c(=O)[nH]c1=O (stereo not given),3,-1,3,0,5,2
CCOc1ccc(NC(=O)C2CC(=O)N(CCc3ccccc3)C2)cc1OC (stereo not given),3,-1,24*,0,3,-1
COc1cccc(C(=O)Oc2c(Br)cc(Br)cc2/C=N/NC(=O)c2cc(C)[nH]n2)c1,14,2,31*,-4,-2,0
CC(OC(=O)Cc1ccsc1)C(=O)Nc1ccc(C(N)=O)cc1 (stereo not given),-2,1,-2,3,7,-3
Cc1ccc([C@@H]2[C@@H]3C(=O)N(C)C(=O)[C@@H]3[C@]3(Cc4ccccc4)C(=O)N(Cc4ccccc4)CC(=O)N23)o1,-5,-5,0,-3,-1,0
Cc1ccc(Cc2nnc(SCC(=O)Nc3c(C)cccc3C)[nH]c2=O)cc1,15,-2,-2,2,0,2
CN(C1(C)CCS(=O)(=O)C1)S(=O)(=O)c1cccc([N+](=O)[O-])c1 (stereo not given),-3,-1,-1,1,1,-1
COc1ccc(NC(=O)Cn2c(=O)n(CC3CCCO3)c(=O)c3ccccc32)c(OC)c1 (stereo not given),-3,8,22*,5,4,0
Cc1cc2nc3ccc(=[N+](C)C)cc-3sc2cc1N,nt,nt,nt,nt,57*,nt
CCCNC(=O)c1ccc(N2CCC3(CC2)CC(c2ccccc2)=NO3)c(NC(=O)c2ccccc2)c1,3,-3,-1,-1,6,0
C=CCc1cc(C=O)cc(OCC)c1OCc1ccc(Cl)cc1,0,-6,0,3,15,-1
CNc1ccccc(C(=O)/C=C/c2ccccc2OC)c1=O,26,5,2,-1,-2,-2
N#Cc1c(-c2ccccc2)nc(SCC(=O)N2c3ccccc3Sc3ccccc32)[nH]c1=O,89*,-6,0,3,5,3
CCOc1ccc(C(CC(=O)O)NC(=O)C2c3ccccc3Oc3ccccc32)cc1 (stereo not given),15,2,4,4,0,-1
O=C1NC(c2cccc(OCc3ccccc3)c2)Nc2ccccc21 (stereo not given),5,1,0,-1,-5,-1
O=C(NCc1cc(Cl)cc(Cl)c1)c1ccc2nc([C@@H]3O[C@H](CO)[C@@H](O)[C@H]3O)[nH]c2c1,1,-1,0,-1,-2,0
CC(C)Oc1ccc(CN2CCC2(C)C(=O)Nc2ccc(Cl)c(Cl)c2)cc1 (stereo not given),2,1,-2,0,2,0
CC(=O)Oc1cc(C(=O)OCC(=O)NC23CC4CC(CC(C4)C2)C3)cc(OC(C)=O)c1OC(C)=O,53*,8,15,44*,16,-3
C[C@@]12CCC=C[C@H]1[C@H](c1ccc3ccccc3c1)N(Cc1ccccc1)C2=O,1,-1,38*,-1,-2,-1
O=C1CCC2(CCC(c3ccccc3)CC2)N1CCO (stereo not given),0,-1,-1,0,nt,nt
CCOC(=O)c1nc2cc3n(c(C)c-2c1C)C(C)C(C)=C3C (stereo not given),5,2,23*,3,-5,1
CCOc1ccc(-n2c(SCC(=O)Nc3ccc(OCc4ccccc4)cc3)nnc2-c2ccc(Cl)cc2)cc1,7,-7,-1,0,nt,nt

# Assay outcomes: PubChem BioAssay, several laboratories
